In PubChem BioAssay (NCI):
The panel holds about 83,000 compounds, 20% with a hit somewhere; the sample as a whole holds those more often.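 A percent growth of 40 corresponds to 60% growth inhibition; 0 means no net growth; -100 means all cells died. Active threshold: below 10.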 The source made the active and inactive calls.

Tested on: HT29 colon
Test: NCI-60 one-dose screen, 48 h (100 = growth as untreated, 0 = no growth, -100 = all killed)
Details: 10 µM unless noted

Structure (SMILES) | growth
COc1ccccc1-c1ccc2c(N)c(C(=O)c3ccc4c(c3)OCO4)sc2n1 | 47% (inactive)
CC(=O)C1=C(O)C=C2Oc3c(C(=O)/C=C/c4cc(C(F)(F)F)cc(C(F)(F)F)c4)c(O)c(C)c(O)c3[C@]2(C)C1=O | -42.4% (active)
CC/C=C\C[C@H](O)C/C=C1/C(=O)C=C[C@@H]1C/C=C\CCCC(=O)NC(C)C | -29.6% (active)
COc1ccc(C(=O)c2sc3nc4c(cc3c2N)CCCC4)cc1OC | 19% (inactive)
CS(CCCCN=C=S)=NC(=O)c1c(F)c(F)c(F)c(F)c1F (stereo not drawn) | 57.6% (inactive)
COc1ccc(-c2c(C)noc2-c2ccc(O)cc2O)cc1 | 102% (inactive)
COc1ccc(C(=O)c2sc3nc(-c4ccccc4OC)ccc3c2N)cc1OC | 56.2% (inactive)
NC1=CC(=O)C(=O)c2ccccc21 | 106% (inactive)
COc1ccc(C(=O)c2sc3nc4c(c(C(F)(F)F)c3c2N)CN(C(C)=O)CC4)cc1OC | 95% (inactive)
COc1cc(C(=O)/C=C/c2c(C)n([O-])c3ccc(C)cc3[n+]2=O)cc(OC)c1OC | 25.3% (inactive)
COc1cc(C2C(C(=O)c3cccs3)=C(O)C(=O)N2CCN2CCOCC2)cc(OC)c1OC (stereo not drawn) | 103% (inactive)
COC(=O)C12C3C(=O)N(c4ccc(OC)cc4)C(=O)C3C(c3cn(-c4ccccc4)nc3C)N1[C@H](c1cn(-c3ccccc3)nc1C)[C@@H]1C(=O)N(c3ccc(OC)cc3)C(=O)[C@@H]12 (stereo partly drawn) | 103% (inactive)
COc1cc(C2CC(=O)Nc3c2cnn3Cc2ccco2)cc2c1OCCO2 (stereo not drawn) | 88.8% (inactive)
COc1ccc(C2CC(=O)Nc3c2c(C)nn3-c2nc3ccccc3[nH]2)cc1 (stereo not drawn) | 103% (inactive)
CCn1cc2c(cc1=O)-c1nc3ccccc3c3ccnc(c13)C2=O | 57.3% (inactive)
NCc1cn2cc(Cl)sc2n1 | 105% (inactive)
CCOc1ccc(Nc2nc(-c3c(C)nc4ncccn34)cs2)cc1 | 4.76% (active)
N#CC1=C(N)Oc2c(ccc3ccccc23)C1c1cccs1 (stereo not drawn) | 5.33% (active)
CCOC(=O)C12CCCC1=CC(=O)CC2 (stereo not drawn) | 131% (inactive)
CCCC(=O)Oc1ccc(/C(=C(/CC)Cc2ccccc2)c2ccc(OCCN3CCCC3)cc2)cc1 | 16.5% (inactive)

Structure (SMILES) | growth
C=C1CCC2C3(C)COC(c4ccc(OC)cc4Br)OC3CCC2(C)C1/C=C/C1=CCOC1=O (stereo not drawn) | 75.6% (inactive)
CS(=O)(=O)c1c(Nc2ccccc2)n[nH]c1N | 97.3% (inactive)
CC/C=C\C[C@H](O)C/C=C1/C(=O)C=C[C@@H]1C/C=C\CCCC(N)=O | -1.88% (active)
CCN(CC)C12CCCCC1(C)C(C#N)(C#N)C(C#N)=C(N)O2 (stereo not drawn) | 101% (inactive)
O=C1c2c[n+](Cc3ccccc3)ccc2-c2nc3ccccc3c3ccnc1c23 | -25% (active)
Cc1nn(-c2nc3ccccc3[nH]2)c2c1C(c1ccc3c(c1)OCO3)CC(=O)N2 (stereo not drawn) | 34.7% (inactive)
O=c1ccc2cc3ccccc3cc2[nH]1 | 101% (inactive)
O=C(Nc1cccc2[nH]c(C(F)(F)F)nc12)c1ccc(Br)cc1F | 61.9% (inactive)
COc1cc(-c2cnc3nonc3n2)c(OC)c2c1OCO2 | 104% (inactive)
COc1cnc2c(c1)C(=O)c1c-2n(CCCBr)c(=O)c2cc([N+](=O)[O-])ccc12 | 0.984% (active)
Clc1cccc(Nc2nc(Nc3cnc4ccccc4c3)c3[nH]cnc3n2)c1 | 79% (inactive)
COc1cc(C2CC(=O)c3c(C)nn(-c4nc5ccccc5[nH]4)c3C2)cc(OC)c1OC (stereo not drawn) | 74.2% (inactive)
CC(C)Oc1nc2c(c(=O)n(C)c(=O)n2C)n1C | 96.6% (inactive)
CC/C=C\C[C@H](F)C/C=C1/C(=O)C=C[C@@H]1C/C=C\CCCC(=O)OC | -31% (active)
Cc1ccn2c(-c3csc(Nc4cccc(O)c4)n3)c(C)nc2c1 | 61.7% (inactive)
O=C(/C=C/c1cc2ccccc2[nH]c1=O)/C=C/c1cc2ccccc2[nH]c1=O | -39.2% (active)
COc1ccc(-c2cnoc2-c2cc(OC)c3c(c2)OCCO3)cc1 | 1.26% (active)
CC/C(Cc1ccccc1)=C(\c1ccc(OCCN2CCCC2)cc1)c1ccc(OC(C)=O)cc1 | 24.4% (inactive)
C[C@]12C[C@@H](c3ccoc3)OC(=O)[C@@H]1CC[C@]1(C)[C@@H]2CC[C@@H](O)[C@]1(C)O | 68.3% (inactive)

Tested on: SNB-75 CNS
Test: as above
Details: 10 µM unless noted

Structure (SMILES) | growth
COc1ccccc1-c1ccc2c(N)c(C(=O)c3ccc4c(c3)OCO4)sc2n1 | 85.1% (inactive)
CC(=O)C1=C(O)C=C2Oc3c(C(=O)/C=C/c4cc(C(F)(F)F)cc(C(F)(F)F)c4)c(O)c(C)c(O)c3[C@]2(C)C1=O | -28.3% (active)
CC/C=C\C[C@H](O)C/C=C1/C(=O)C=C[C@@H]1C/C=C\CCCC(=O)NC(C)C | 68% (inactive)
COc1ccc(C(=O)c2sc3nc4c(cc3c2N)CCCC4)cc1OC | 49.3% (inactive)
CS(CCCCN=C=S)=NC(=O)c1c(F)c(F)c(F)c(F)c1F (stereo not drawn) | 74.3% (inactive)
COc1ccc(-c2c(C)noc2-c2ccc(O)cc2O)cc1 | 90.9% (inactive)
COc1ccc(C(=O)c2sc3nc(-c4ccccc4OC)ccc3c2N)cc1OC | 73.2% (inactive)
NC1=CC(=O)C(=O)c2ccccc21 | 113% (inactive)
COc1ccc(C(=O)c2sc3nc4c(c(C(F)(F)F)c3c2N)CN(C(C)=O)CC4)cc1OC | 74.6% (inactive)
COc1cc(C(=O)/C=C/c2c(C)n([O-])c3ccc(C)cc3[n+]2=O)cc(OC)c1OC | 73.2% (inactive)
COc1cc(C2C(C(=O)c3cccs3)=C(O)C(=O)N2CCN2CCOCC2)cc(OC)c1OC (stereo not drawn) | 91.6% (inactive)
COC(=O)C12C3C(=O)N(c4ccc(OC)cc4)C(=O)C3C(c3cn(-c4ccccc4)nc3C)N1[C@H](c1cn(-c3ccccc3)nc1C)[C@@H]1C(=O)N(c3ccc(OC)cc3)C(=O)[C@@H]12 (stereo partly drawn) | 89.9% (inactive)
COc1cc(C2CC(=O)Nc3c2cnn3Cc2ccco2)cc2c1OCCO2 (stereo not drawn) | 77.5% (inactive)
COc1ccc(C2CC(=O)Nc3c2c(C)nn3-c2nc3ccccc3[nH]2)cc1 (stereo not drawn) | 103% (inactive)
CCn1cc2c(cc1=O)-c1nc3ccccc3c3ccnc(c13)C2=O | 46.9% (inactive)
NCc1cn2cc(Cl)sc2n1 | 92.6% (inactive)
CCOc1ccc(Nc2nc(-c3c(C)nc4ncccn34)cs2)cc1 | 22.9% (inactive)
N#CC1=C(N)Oc2c(ccc3ccccc23)C1c1cccs1 (stereo not drawn) | 4.67% (active)
CCOC(=O)C12CCCC1=CC(=O)CC2 (stereo not drawn) | 89.1% (inactive)
CCCC(=O)Oc1ccc(/C(=C(/CC)Cc2ccccc2)c2ccc(OCCN3CCCC3)cc2)cc1 | 62.5% (inactive)

Structure (SMILES) | growth
C=C1CCC2C3(C)COC(c4ccc(OC)cc4Br)OC3CCC2(C)C1/C=C/C1=CCOC1=O (stereo not drawn) | 82.3% (inactive)
CS(=O)(=O)c1c(Nc2ccccc2)n[nH]c1N | 114% (inactive)
CC/C=C\C[C@H](O)C/C=C1/C(=O)C=C[C@@H]1C/C=C\CCCC(N)=O | 69.3% (inactive)
CCN(CC)C12CCCCC1(C)C(C#N)(C#N)C(C#N)=C(N)O2 (stereo not drawn) | 92.1% (inactive)
O=C1c2c[n+](Cc3ccccc3)ccc2-c2nc3ccccc3c3ccnc1c23 | -80.7% (active)
Cc1nn(-c2nc3ccccc3[nH]2)c2c1C(c1ccc3c(c1)OCO3)CC(=O)N2 (stereo not drawn) | 39.8% (inactive)
O=c1ccc2cc3ccccc3cc2[nH]1 | 82.2% (inactive)
O=C(Nc1cccc2[nH]c(C(F)(F)F)nc12)c1ccc(Br)cc1F | 60.8% (inactive)
COc1cc(-c2cnc3nonc3n2)c(OC)c2c1OCO2 | 95.7% (inactive)
COc1cnc2c(c1)C(=O)c1c-2n(CCCBr)c(=O)c2cc([N+](=O)[O-])ccc12 | 13.5% (inactive)
Clc1cccc(Nc2nc(Nc3cnc4ccccc4c3)c3[nH]cnc3n2)c1 | 52.4% (inactive)
COc1cc(C2CC(=O)c3c(C)nn(-c4nc5ccccc5[nH]4)c3C2)cc(OC)c1OC (stereo not drawn) | -24.8% (active)
CC(C)Oc1nc2c(c(=O)n(C)c(=O)n2C)n1C | 88% (inactive)
CC/C=C\C[C@H](F)C/C=C1/C(=O)C=C[C@@H]1C/C=C\CCCC(=O)OC | 61.9% (inactive)
Cc1ccn2c(-c3csc(Nc4cccc(O)c4)n3)c(C)nc2c1 | -2.73% (active)
O=C(/C=C/c1cc2ccccc2[nH]c1=O)/C=C/c1cc2ccccc2[nH]c1=O | 19.5% (inactive)
COc1ccc(-c2cnoc2-c2cc(OC)c3c(c2)OCCO3)cc1 | 13.2% (inactive)
CC/C(Cc1ccccc1)=C(\c1ccc(OCCN2CCCC2)cc1)c1ccc(OC(C)=O)cc1 | 57.8% (inactive)
C[C@]12C[C@@H](c3ccoc3)OC(=O)[C@@H]1CC[C@]1(C)[C@@H]2CC[C@@H](O)[C@]1(C)O | 62.3% (inactive)
